Measured values taken from ChEMBL document CHEMBL3988442, “University of Dundee, Small-Polar-MMV Screening Library” (2021).
About 1,000 (1.4%) of roughly 69,000 compounds showed an effect of 50% or more. This is one part of a sample in which strong results are shown more often than they occur.

Tested on: Leishmania donovani
Assay: Leishmania intramacrophage assay
Assay type: functional, organism-based
Set-up: scale not given: in the data most compounds retested in dose-response had high values

For `COc1ccc(C2CC(=O)Oc3cc(C)[nH]c(=O)c32)cc1` (stereo not given), which “Percent Effect” value (30 µM, 30.03 µM) is on record?
Its value is -4.044%.

`Cc1nnc(C2Cc3ccccc3CN2Cc2nc(C(C)C)no2)o1` (stereo not given) was tested. Which “Percent Effect” value (30 µM) did it give?
The value was -13.45%.

With `CC(C)N1C(=O)CC(NC(=O)c2cc(Cl)sc2Cl)C1=O` (stereo not given) as the compound, how does the “Percent Effect” value (30.3 µM, […]) read?
Its value is 8.109%.

For `O=C(NCc1cccnc1)[C@@H]1C[C@H]2[C@H](CCN2c2ncccn2)O1.O=C(O)C(F)(F)F.O=C(O)C(F)(F)F`, which “Percent Effect” value (30.3 µM, […]) is on record?
Its value is 4.628%.

How did the “Percent Effect” value (30.3 µM, […]) turn out when `COCC(NC(=O)NCc1cccc(C#N)c1)c1ccco1` (stereo not given) was run?
The value was 13.13%.

`Cc1nc(CN2CCN(c3cncc(Cl)n3)CC2)no1` was tested. Which “Percent Effect” value (30.3 µM, […]) did it give?
The value was -1.637%.

How did the “Percent Effect” value (30.3 µM, […]) turn out when `Cc1noc(CN2CCN(CCO)CC2)n1` was run?
Its value is 9.212%.

With `Cc1noc(CN2CCN(c3cncc(Cl)n3)CC2)n1` as the compound, how does the “Percent Effect” value (30.3 µM, […]) read?
The value was 51.54%.

How did the “Percent Effect” value (30 µM, 30.03 µM) turn out when `Cc1nc2cc(C(=O)N3CCCC(n4cncn4)C3)ccc2n1C` (stereo not given) was run?
The value was 12.85%.

`Fc1cccnc1N1CCCC(c2nccs2)C1` (stereo not given) was tested. Which “Percent Effect” value (30.3 µM, […]) did it give?
The value was 14.11%.

With `c1ccc(Cn2cccn2)c(CNCC2CNc3ccnn3C2)c1` (stereo not given) as the compound, how does the “Percent Effect” value (30 µM, 30.03 µM) read?
The value was 46.43%.

With `Cc1cc2n(n1)CC(CNC1CCN(Cc3ccccn3)CC1)CN2` (stereo not given) as the compound, how does the “Percent Effect” value (30.3 µM, […]) read?
Its value is 17.09%.

For `Cc1cc2n(n1)CC(CNC1CCN(c3ccccn3)CC1)CN2` (stereo not given), which “Percent Effect” value (30.3 µM, […]) is on record?
Its value is -5.394%.

With `OCc1ccccc1CNCC1CNc2ccnn2C1` (stereo not given) as the compound, how does the “Percent Effect” value (30.3 µM, […]) read?
Its value is 22.72%.

Which “Percent Effect” value (30.3 µM, […]) does the source give for `Cc1cc2n(n1)CC(CNC1CCN(Cc3ccncc3)CC1)CN2` (stereo not given) here?
Its value is 2.182%.

`Cc1cc2n(n1)CC(CNC1CCN(CCc3ccccc3)CC1)CN2` (stereo not given) was tested. Which “Percent Effect” value (30.3 µM, […]) did it give?
The value was 15.82%.

How did the “Percent Effect” value (30.3 µM, […]) turn out when `Cc1cccc(CN2CCC(NCC3CNc4cc(C)nn4C3)CC2)c1` (stereo not given) was run?
The value was 50.3%.

For `Cc1ccccc1CN1CCC(NCC2CNc3ccnn3C2)CC1` (stereo not given), which “Percent Effect” value (30 µM, 30.03 µM) is on record?
Its value is 58.34%.

How did the “Percent Effect” value (30 µM, 30.03 µM) turn out when `Cc1cc2n(n1)CC(CNC1CCN(Cc3ccccc3C)CC1)CN2` (stereo not given) was run?
Its value is 54.12%.

With `O=C(c1cscn1)N1CCc2ncnc(-c3ccncc3)c2CC1` as the compound, how does the “Percent Effect” value (30.3 µM, […]) read?
Its value is 15.49%.

Which “Percent Effect” value (30.3 µM, […]) does the source give for `Cc1ncc2c(c1CNC(=O)C1(c3ccc(F)cc3)CC1)CCNC2` here?
The value was 8.933%.

For `Oc1cc(CN2CCC(O)(Cn3ccnc3)CC2)nc2ccc(F)cc12`, which “Percent Effect” value (30.3 µM, […]) is on record?
The value was 12.45%.

`Cc1nc(CN2CCCC(N(C)Cc3c(C)noc3C)C2)no1` (stereo not given) was tested. Which “Percent Effect” value (30 µM, 30.03 µM) did it give?
Its value is 36.91%.

`COc1ccc(C(=O)N2CCCCC2c2nc(C)cs2)nn1` (stereo not given) was tested. Which “Percent Effect” value (30 µM, 30.03 µM) did it give?
The value was 9.548%.

How did the “Percent Effect” value (30.3 µM, […]) turn out when `O=C(C1CNCCO1)N1CCCC(c2ccccc2)(c2ccccc2)C1` (stereo not given) was run?
The value was 80.57%.

How did the “Percent Effect” value (30.3 µM, […]) turn out when `O=C(C1CNCCO1)N1CCC(c2cc(N3CCCC3)ncn2)CC1` (stereo not given) was run?
The value was -9.261%.

How did the “Percent Effect” value (30.3 µM, […]) turn out when `CCn1c(CC2CCN(C(=O)C3CNCCO3)CC2)nn(C)c1=O` (stereo not given) was run?
Its value is -9.405%.

How did the “Percent Effect” value (30.3 µM, […]) turn out when `Cc1cccc(CN2CC[C@H]3O[C@H](C(=O)Nc4cnccn4)CC[C@H]32)n1.O=C(O)C(F)(F)F.O=C(O)C(F)(F)F` was run?
Its value is 32.33%.

How did the “Percent Effect” value (30.3 µM, […]) turn out when `Cc1csc(CN2CC[C@H]3O[C@H](C(=O)Nc4cccnc4)CC[C@H]32)n1.O=C(O)C(F)(F)F.O=C(O)C(F)(F)F` was run?
The value was 50.68%.

How did the “Percent Effect” value (30.3 µM, […]) turn out when `O=C(NCc1cccnc1)[C@@H]1CC[C@@H]2[C@@H](CCN2c2ncccn2)O1.O=C(O)C(F)(F)F.O=C(O)C(F)(F)F` was run?
Its value is 42.67%.

With `O=C(NCc1cccnc1)[C@@H]1CC[C@@H]2[C@@H](CCN2c2ncc(F)cn2)O1.O=C(O)C(F)(F)F.O=C(O)C(F)(F)F` as the compound, how does the “Percent Effect” value (30.3 µM, […]) read?
Its value is 56.7%.

`O=C(Nc1cnccn1)[C@@H]1CC[C@@H]2[C@@H](CCN2Cc2nccs2)O1.O=C(O)C(F)(F)F` was tested. Which “Percent Effect” value (30.3 µM, […]) did it give?
The value was -8.357%.

For `O=C(NCc1cccnc1)[C@H]1CC[C@@H]2[C@@H](CCN2c2ncccn2)O1.O=C(O)C(F)(F)F.O=C(O)C(F)(F)F`, which “Percent Effect” value (30.3 µM, […]) is on record?
Its value is 6.718%.

`CC(C)CN1CC(O)CN(S(=O)(=O)c2ccccc2)CC1=O` (stereo not given) was tested. Which “Percent Effect” value (30.3 µM, […]) did it give?
Its value is -1.941%.

Which “Percent Effect” value (30 µM) does the source give for `CN(Cc1ccncc1)C(=O)NCc1nnc2n1CCCCC2` here?
The value was -1.906%.

Which “Percent Effect” value (30.3 µM, […]) does the source give for `COCCn1cc(NCc2cn(C)nc2-c2ccncc2)cn1` here?
Its value is 4.13%.

How did the “Percent Effect” value (30 µM, 30.03 µM) turn out when `O=C(O)C(F)(F)F.OCCN1CCOC2(CCCN(c3cccc(F)c3)C2)C1` (stereo not given) was run?
Its value is 37.14%.

How did the “Percent Effect” value (30.3 µM, […]) turn out when `Cc1ccc(C2CSCCN2C(=O)c2cccs2)o1` (stereo not given) was run?
The value was 15.58%.

With `CC(C)CN1CC2(CCN(C(=O)c3cn4cccnc4n3)CC2)CC1=O` as the compound, how does the “Percent Effect” value (30.3 µM, […]) read?
The value was -23.89%.

How did the “Percent Effect” value (30.3 µM, […]) turn out when `CN1CC2(CCN(C(=O)c3cn4cccnc4n3)CC2)CC1=O` was run?
Its value is -9.039%.

With `CCN1CC2(CCC1=O)CCN(C(=O)c1cn3cccnc3n1)CC2` as the compound, how does the “Percent Effect” value (30.3 µM, […]) read?
The value was 50.01%.

Which “Percent Effect” value (30.3 µM, […]) does the source give for `CCOCc1cnc2n1CCN(C(=O)Cc1cccs1)C2C` (stereo not given) here?
The value was 53.58%.

`CC1c2ncc(Cn3cncn3)n2CCN1C(=O)Cc1cccs1` (stereo not given) was tested. Which “Percent Effect” value (30.3 µM, […]) did it give?
Its value is 31.82%.

How did the “Percent Effect” value (30.3 µM, […]) turn out when `CCOCc1cnc2n1CCN(C(=O)Cc1ccco1)C2C` (stereo not given) was run?
The value was 17.38%.

`Cl.c1cnc(Nc2cncc(C3CCCN3)n2)cn1` (stereo not given) was tested. Which “Percent Effect” value (30.3 µM, […]) did it give?
The value was 5.876%.

`Cc1cnc(N2CCC3(CC2)CC(NC(=O)N(C)C)CO3)nc1` (stereo not given) was tested. Which “Percent Effect” value (30.3 µM, […]) did it give?
The value was 5.267%.

Which “Percent Effect” value (30.3 µM, […]) does the source give for `CCCNC(=O)c1cc2c(s1)CCN2c1ncccn1` here?
Its value is 24.35%.

For `O=C(NCC1CC1)c1cc2c(s1)CCN2c1ncccn1`, which “Percent Effect” value (30.3 µM, […]) is on record?
Its value is 54.07%.

How did the “Percent Effect” value (30.3 µM, […]) turn out when `O=C(NCCN1CCCC1)c1cc2c(s1)CCN2c1ncccn1` was run?
The value was 35.65%.

How did the “Percent Effect” value (30.3 µM, […]) turn out when `COc1ccc(CCN2C(=O)O[C@@H]3CN(C4CCSCC4)C[C@@H]32)cc1` was run?
Its value is 4.59%.
